For part of these data: Measured potencies and affinities stand elsewhere. Activity calls are given as the source filed them.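 How the source made its calls, unless noted: active means dose curve with midpoint inside tested range, moderate steepness, plateau gap beyond fit error, low compound glow and bead-link interference; inactive means the rest.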

The target in experiment [1] is Cell division control protein 42 homolog (Homo sapiens) (UniProt P60953). Kind of experiment: inhibition of fluorescent GTP binding to constitutively active Cdc42 – biochemical, multiplex bead flow cytometry, Bodipy-FL-GTP, dose response (AID 1333;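 active means fitted half-maximal concentration within the tested dose range, moderate curve steepness, a statistically real signal drop, and little compound fluorescence or tag-binding interference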).
For experiment [2] the target is unchanged. Kind of experiment: inhibition of fluorescent GTP binding to wildtype Cdc42 – biochemical, multiplex bead flow cytometry, Bodipy-FL-GTP, dose response (AID 1334;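 active means fitted half-maximal concentration within the tested range, moderate curve steepness, significant signal drop, and little compound fluorescence or bead-linkage interference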). The settings on record: bead-based flow cytometry, Bodipy-FL-GTP binding to GST-Cdc42; at 100 µM (top of the series) unless noted. (In general: Flow cytometry measures light scatter and fluorescence of single cells or particles in a stream.)

Experiment [3] deals with GTPase HRas (Homo sapiens) (UniProt P01112). Kind of experiment: Ras wt fluorescent GTP loading blockade – biochemical, wildtype, multiplex bead flow cytometry, dose response (AID 1335;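 active means fitted half-maximal concentration within 10 nM to 100 µM, steepness 0.5 to 2, significant signal drop, low assay interference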). To be noted: bead-based flow cytometry, Bodipy-GTP binding to GST-Ras; at 100 µM (top of the series) unless noted.
The subject of experiment [4] is Ras-related protein Rab-7a (dog), GTP binding. Kind of experiment: blockers of fluorescent GTP binding to Rab7 – biochemical, wildtype, multiplex bead flow cytometry, dose response (AID 1336; call rule not given here).
Experiment [5] concerns the target Ras-related C3 botulinum toxin substrate 1 (Homo sapiens) (UniProt P63000). Kind of experiment: inhibition of wildtype Rac1 nucleotide loading – biochemical, multiplex bead flow cytometry, dose response (AID 1340). To be noted: GST-Rac1 beads, Bodipy-FL-GTP binding; at 100 µM (top of the series) unless noted.
In experiment [6] the target is GTPase HRas (Homo sapiens) (UniProt P01112). Kind of experiment: blockade of GTP loading onto mutant Ras – biochemical, activated mutant, multiplex bead flow cytometry, dose response (AID 1341;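 active means dose-response curve with midpoint inside the tested range, moderate steepness, significant amplitude and little compound fluorescence or bead-attachment interference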;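 further: GST-tagged constitutively activated Ras mutant immobilized on beads and multiplexed with other GTPases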).

Cell division control protein 42 homolog (Homo sapiens), sequence (P60953 whole entry, looked up): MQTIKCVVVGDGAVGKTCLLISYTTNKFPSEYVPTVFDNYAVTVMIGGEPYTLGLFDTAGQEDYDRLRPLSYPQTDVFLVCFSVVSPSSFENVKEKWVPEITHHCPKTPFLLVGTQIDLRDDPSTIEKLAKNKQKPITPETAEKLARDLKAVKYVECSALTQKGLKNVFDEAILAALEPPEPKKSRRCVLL
GTPase HRas (Homo sapiens), sequence (P01112 whole entry, looked up): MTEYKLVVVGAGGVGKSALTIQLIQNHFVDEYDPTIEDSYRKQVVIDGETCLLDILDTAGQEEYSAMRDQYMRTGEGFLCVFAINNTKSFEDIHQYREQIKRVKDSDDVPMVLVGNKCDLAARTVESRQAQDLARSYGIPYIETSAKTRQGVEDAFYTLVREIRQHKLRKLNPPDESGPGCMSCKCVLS

Regarding `Cc1cc(NCc2ccccn2)n2c(nc3ccccc32)c1C#N`, the compound was classed as inactive in experiment [1], in experiment [4] and in experiment [6]. Further, the fluorescence, percent of control (lower = inhibition) in experiment [2] turned out to be 42.7%. This compound also returned a GTP binding, percent of control in experiment [3] of 87.9%. Moreover, the GTP binding signal, raw median fluorescence (lower = inhibition) (MCF (arbitrary fluorescence units)) in experiment [5] is 192.
As to `O=C(O)c1ccc(CSCc2cccc(Cl)c2)o1`, the compound was called inactive in experiment [1], in experiment [4] and in experiment [6]. Moreover, the fluorescence, percent of control (lower = inhibition) in experiment [2] was found to be 57.3%. Also, the GTP binding, percent of control in experiment [3] worked out at 81.4%. The compound further came in with a GTP binding signal, raw median fluorescence (lower = inhibition) (MCF (arbitrary fluorescence units)) in experiment [5] of 30.1.
As for `Cc1cc(NS(=O)(=O)c2ccc(Nc3nc(-c4sc(N)nc4C)cs3)cc2)no1`, the outcome in experiment [1], in experiment [4] and in experiment [6] was inactive. Further, in experiment [2], the fluorescence, percent of control (lower = inhibition) worked out at 23.8%. This compound yielded a GTP binding, percent of control in experiment [3] of 58.3%. Besides, the GTP binding signal, raw median fluorescence (lower = inhibition) (MCF (arbitrary fluorescence units)) in experiment [5] stood at 122.
As to `O=C(O)c1nnn(Cc2ccccc2)c1C(=O)O`, the result in experiment [1], in experiment [4] and in experiment [6] was inactive. In addition, the fluorescence, percent of control (lower = inhibition) in experiment [2] was determined as 60.5%. For the same compound, the GTP binding, percent of control in experiment [3] was 82.2%. Besides, in experiment [5], the GTP binding signal, raw median fluorescence (lower = inhibition) (MCF (arbitrary fluorescence units)) was 33.
As to `CCOc1cc(/C=N/NC(=O)CSc2cccc3cccnc23)ccc1O`, the result in experiment [1], in experiment [4] and in experiment [6] was inactive. Further, in experiment [2], the fluorescence, percent of control (lower = inhibition) stood at 35.6%. This compound returned a GTP binding, percent of control in experiment [3] of 78.2%. Further, the GTP binding signal, raw median fluorescence (lower = inhibition) (MCF (arbitrary fluorescence units)) in experiment [5] was found to be 188.
For `CO/N=C/NC(=O)NOCc1ncc(C(F)(F)F)cc1Cl`, the compound was classed as inactive in experiment [1], in experiment [4] and in experiment [6]. Besides, the fluorescence, percent of control (lower = inhibition) in experiment [2] was 38.1%. Besides, the GTP binding, percent of control in experiment [3] stood at 86.2%. The compound further returned a GTP binding signal, raw median fluorescence (lower = inhibition) (MCF (arbitrary fluorescence units)) in experiment [5] of 295.
Take `COc1ccc(C(=O)Nn2c(SCC(=O)c3ccccc3)nc3ccccc3c2=O)cc1`: the call in experiment [1], in experiment [4] and in experiment [6] was inactive. For the same compound, the fluorescence, percent of control (lower = inhibition) in experiment [2] was 71.5%. Also, the GTP binding, percent of control in experiment [3] was 119%. Besides, the GTP binding signal, raw median fluorescence (lower = inhibition) (MCF (arbitrary fluorescence units)) in experiment [5] was 135.
Take `Cc1nnc(N2CCOCC2)c2nn(-c3cccc(Cl)c3)c(C)c12`: the compound was classed as inactive in experiment [1], in experiment [4] and in experiment [6]. For the same compound, the fluorescence, percent of control (lower = inhibition) in experiment [2] was found to be 204%. In experiment [3], this compound came in with a GTP binding, percent of control of 209%. This compound also returned a GTP binding signal, raw median fluorescence (lower = inhibition) (MCF (arbitrary fluorescence units)) in experiment [5] of 306.
For the compound `Cc1[nH]c2ccccc2c1/C=C/C(=O)c1ccccc1`, the compound was called inactive in experiment [1], in experiment [4] and in experiment [6]. Besides, the fluorescence, percent of control (lower = inhibition) in experiment [2] amounted to 68.9%. In addition, the GTP binding, percent of control in experiment [3] worked out at 81.7%. The compound also gave a GTP binding signal, raw median fluorescence (lower = inhibition) (MCF (arbitrary fluorescence units)) in experiment [5] of 216.
In the case of `Cc1ccc(C)c(N(CC(N)=O)S(C)(=O)=O)c1`, the outcome in experiment [1], in experiment [4] and in experiment [6] was inactive. Further, the fluorescence, percent of control (lower = inhibition) in experiment [2] was 103%. Further, in experiment [3], the GTP binding, percent of control amounted to 135%. Besides, the GTP binding signal, raw median fluorescence (lower = inhibition) (MCF (arbitrary fluorescence units)) in experiment [5] turned out to be 164.
Turning to `Cn1nc(C(F)(F)F)c(/C=N/OC(=O)c2ccccc2)c1SCc1ccc(Cl)cc1`, the outcome in experiment [1], in experiment [4] and in experiment [6] was inactive. In addition, the fluorescence, percent of control (lower = inhibition) in experiment [2] was 98.8%. The GTP binding, percent of control in experiment [3] was 181%. The GTP binding signal, raw median fluorescence (lower = inhibition) (MCF (arbitrary fluorescence units)) in experiment [5] came to 175.
For the compound `COc1cc(NC(=O)c2cccs2)c(OC)cc1NC(=O)CCC(=O)Nc1cccc2ncccc12`, the result in experiment [1], in experiment [4] and in experiment [6] was inactive. Further, in experiment [2], the fluorescence, percent of control (lower = inhibition) was 32.3%. Further, the GTP binding, percent of control in experiment [3] was 72.4%. Moreover, in experiment [5], the GTP binding signal, raw median fluorescence (lower = inhibition) (MCF (arbitrary fluorescence units)) was 144.
With `CCOc1ccc(Cn2c3ccc(OC)cc3c3nc4ccccc4nc32)cc1`, the compound was classed as inactive in experiment [1], in experiment [4] and in experiment [6]. In addition, the fluorescence, percent of control (lower = inhibition) in experiment [2] turned out to be 114% [at 33.3 µM]. Moreover, the GTP binding, percent of control in experiment [3] turned out to be 127% [at 33.3 µM]. This compound also came in with a GTP binding signal, raw median fluorescence (lower = inhibition) (MCF (arbitrary fluorescence units)) in experiment [5] of 242.
Consider `CCC1CCCCN1S(=O)(=O)c1ccc(NC(=O)CSc2ncccc2C(=O)O)cc1` (configuration not stated), for which the compound was classed as inactive in experiment [1], in experiment [4] and in experiment [6]. Besides, the fluorescence, percent of control (lower = inhibition) in experiment [2] is 43.1%. Moreover, in experiment [3], the GTP binding, percent of control was found to be 57.5%. Besides, the GTP binding signal, raw median fluorescence (lower = inhibition) (MCF (arbitrary fluorescence units)) in experiment [5] came to 109.
For the compound `O=C(O)c1ccc(NS(=O)(=O)c2ccc3c(c2)C(=O)c2ccccc2C3=O)cc1`, the call in experiment [1], in experiment [4] and in experiment [6] was inactive. Further, in experiment [2], the fluorescence, percent of control (lower = inhibition) was determined as 28.6%. Besides, the GTP binding, percent of control in experiment [3] is 69%. This compound also returned a GTP binding signal, raw median fluorescence (lower = inhibition) (MCF (arbitrary fluorescence units)) in experiment [5] of 118.
In the case of `COc1cccc(C(=O)O)c1OCc1c(C)cccc1C`, the result in experiment [1], in experiment [4] and in experiment [6] was inactive. The fluorescence, percent of control (lower = inhibition) in experiment [2] amounted to 58.8%. Further, the GTP binding, percent of control in experiment [3] is 204%. The GTP binding signal, raw median fluorescence (lower = inhibition) (MCF (arbitrary fluorescence units)) in experiment [5] was 54.1.
Take `CCOC(=O)Cn1c(=O)c2c(nc(N3CCCCC3)n2C)n(C)c1=O`: the compound was called inactive in experiment [1], in experiment [4] and in experiment [6]. In addition, in experiment [2], the fluorescence, percent of control (lower = inhibition) came to 52.2%. The compound further registered a GTP binding, percent of control in experiment [3] of 63.3%. In addition, the GTP binding signal, raw median fluorescence (lower = inhibition) (MCF (arbitrary fluorescence units)) in experiment [5] was 168.

These data come from PubChem BioAssay.
